Measurements from PubChem BioAssay (NCATS).
Results filed as inconclusive are left out. The call rests on the fitted dose curve; in most records, active means well fitted inhibition curve with a large enough effect; inconclusive means small, poorly fitted or top-dose-only effect; inactive means flat fitted curve, though single readings scatter.

Test: qHTS profiling for inhibitors of Plasmodium falciparum proliferation (AID 504749);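 further: 0% = DMSO vehicle and full inhibition = artemisinin control; nearly all actives have a fitted effect of over 60% in size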
Settings: P. falciparum in erythrocytes, SYBR Green DNA, 72 h; at 28.7 µM (top of the series); parasite line A
Method in brief: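 Quantitative HTS: compounds pinned into medium, infected erythrocytes added (0.3% parasitemia, 2.5% hematocrit), 72 h culture at 37 C under 5% CO2. Saponin/Triton lysis with SYBR Green I, overnight RT, then fluorescence read.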

activity, negative = inhibition, inactive:
CCCCCCCCCCCCCCCC(=O)OC[C@H](O)[C@H]1OC[C@@H](O)[C@@H]1O -0.407%
C[C@H]1OC(OC2C(O)[C@@H](O)C(OC3C(O)[C@@H](O)C(O)O[C@@H]3CO)O[C@@H]2CO)[C@H](O)C(O)C1N[C@H]1C=C(CO)[C@@H](O)[C@H](O)C1O (stereo partly drawn) -6.96%
CCN(CC)CC(=O)Nc1c(C)cc(C)cc1C 2.56%
NC(=O)c1ncn(C2OC(CO)C(O)C2O)c1N (stereo not drawn) 3.47%
CC1(Cn2ccnn2)[C@H](C(=O)O)N2C(=O)C[C@H]2S1(=O)=O (stereo partly drawn) 4.59%
CN(C)CC/C=C1\c2ccccc2COc2ccc(CC(=O)O)cc21 1.27%
CCCC(=O)O[C@]1(C(=O)COC(C)=O)CC[C@H]2C3C[C@H](F)C4=CC(=O)C=CC4(C)[C@@]3(F)[C@@H](O)CC21C (stereo partly drawn) -8.4%
OCCN1CC(O)C(O)C(O)C1CO (stereo not drawn) 13.3%
CC(CCC(=O)O)C1CCC2C3C(=O)C[C@@H]4CC(=O)CC[C@@]4(C)C3CC(=O)[C@]12C (stereo partly drawn) -3.83%
O=C(OC[C@@H]1O[C@@](O)(COC(=O)c2cccnc2)[C@H](OC(=O)c2cccnc2)[C@H]1OC(=O)c1cccnc1)c1cccnc1 18.2%
O=[N+]([O-])O[C@H]1CO[C@H]2[C@@H]1OC[C@H]2O 14.3%
COc1cccc(OC)c1C(=O)NC1C(=O)N2C1SC(C)(C)C2C(=O)O (stereo not drawn) 11.2%
NC[C@@H]1O[C@H](OC2[C@@H](CO)O[C@@H](OC3[C@H](O)[C@H](N)C[C@H](N)[C@H]3OC3O[C@H](CO)[C@@H](O)[C@H](O)[C@@H]3N)[C@H]2O)C(N)[C@H](O)[C@@H]1O (stereo partly drawn) 11.9%
